The list is not random: actives were taken first. Their share in the collection is about 2.9%.
DRV1 agonist: agonists of human resolvin D1 receptor DRV1 (GPR32). actives 2.5% (n = 48,000). activation, % at 76.9 µM. O75388. CHO-K1 GPR32 beta-arrestin PathHunter luminescence, 90 min; zero percent set by DMSO-only wells;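 active = activation of at least 60% and not above a set upper limit, about 1 call in 100 departs from these limits; inconclusive = activation of 40% to 60%, or above that upper limit; inactive = activation under 40%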; also: 0% is about no effect
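PathHunter beta-arrestin recruitment in CHO-K1 cells stably expressing ProLink-tagged GPR32. Cells were exposed to compound for 90 min at 37 C, then chemiluminescence was read after 1 h detection at ambient temperature; DMSO served as basal control.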
OvCa metastasis: inhibitors of ovarian cancer cell adhesion and invasion in omental model; actives 0.1% (n = 46,000); Potency, µM (top dose mostly 45.8 µM), without a hit: at the highest dose activity change, negative = inhibition, usual class: inhibitors; SKOV3ip1-GFP adhesion/invasion on 3D omental model, fluorescence;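 also: potency is read from the fitted curve at half-maximal effect; plate controls were DMSO wells for no effect and tomatine positive control wells for full effect; nearly all actives have a fitted effect of over 65% in size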
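qHTS, 4-pt dose (0.36-46 umol/L); SKOV3ip1-GFP, 1,200 cells/well, no FBS; primary omental fibroblast/mesothelial co-culture 48 h pre-grown; 2 h RT + 16 h 37 C; PBS wash, 4% PFA; GFP count 488/509 nm.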
FH mod: Identification of activators of human fumarate hydratase by quantitative high-throughput screening | actives 0.22% (n = 54,000) | FH coupled MDH/diaphorase resazurin fluorescence, 15 min | Fumarate hydratase, mitochondrial (Homo sapiens), P07954 | Potency, µM (series often up to 79.9 µM), for the others: top-dose activity change, negative = inhibition, most hits filed as inhibitors; also: potency is read from the fitted curve at half-maximal effect; % is scaled to controls: 0 for no effect and ±100 for the full control effect; the screen sought activators but most active calls are inhibition curves; nearly all actives have a fitted effect of over 45% in size
GALC G270D up: enhancers of human galactocerebrosidase G270D mutant activity in cells | P54803 | 145M-Twi-hGALC-G270D cells (Twitcher mouse brain line with human GALC G270D), HMU-beta-Gal fluorescence, 48 h | Potency, µM (doses to about 57.5 µM), actives largely listed as activators | actives 0.1% (n = 45,000); also: potency is read from the fitted curve at half-maximal effect; 0% is about no effect; nearly all actives have a fitted effect of over 65% in size
Target sequence (P54803 whole entry G286D): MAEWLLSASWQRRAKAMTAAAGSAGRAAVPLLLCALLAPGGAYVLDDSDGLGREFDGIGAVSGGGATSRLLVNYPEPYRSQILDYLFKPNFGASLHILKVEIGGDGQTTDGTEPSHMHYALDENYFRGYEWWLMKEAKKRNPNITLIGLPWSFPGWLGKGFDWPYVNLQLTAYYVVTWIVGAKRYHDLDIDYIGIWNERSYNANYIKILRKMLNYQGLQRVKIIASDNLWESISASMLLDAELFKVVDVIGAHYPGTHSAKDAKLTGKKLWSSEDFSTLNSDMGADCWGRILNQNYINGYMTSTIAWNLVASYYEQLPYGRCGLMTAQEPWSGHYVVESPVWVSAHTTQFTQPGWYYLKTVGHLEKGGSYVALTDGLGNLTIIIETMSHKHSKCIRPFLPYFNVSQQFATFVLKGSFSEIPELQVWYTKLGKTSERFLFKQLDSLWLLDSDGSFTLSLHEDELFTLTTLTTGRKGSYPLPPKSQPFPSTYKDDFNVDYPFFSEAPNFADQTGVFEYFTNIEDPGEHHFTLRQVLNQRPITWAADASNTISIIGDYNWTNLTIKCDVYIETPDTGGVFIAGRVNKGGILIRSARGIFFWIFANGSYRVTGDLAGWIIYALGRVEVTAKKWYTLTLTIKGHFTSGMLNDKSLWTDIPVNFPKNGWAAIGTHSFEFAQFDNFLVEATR
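Fluorescence readout: HMU-β-gal cleavage by mutant GALC (0.1 mM final, citrate/phosphate pH 5.2 with 1 mg/mL taurocholate), stopped with carbonate/bicarbonate plus Triton X-100. Cells: murine Twitcher 145M-Twi expressing human G270D GALC; qHTS for activators.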
* hit, by the source's call; i = inactive; ? = inconclusive; nt = not tested or not shown; ! = not active in a repeat; [ ] = dose if it differs, or a comment. Unless noted, calls follow the shape of the dose curve; as a rule, active = well fitted curve in the direction sought with a large enough effect; inconclusive = small, poorly fitted or top-dose-only effect, or another doubt; inactive = no such curve, though single readings can be large; an effect the other way counts as inactive or inconclusive.

SMILES | DRV1 agonist | OvCa metastasis | FH mod | GALC G270D up
O=C(O)c1ccc(-c2c[nH]c3ncc(-c4ccccc4)cc23)cc1C1CCCC1 | nt | -10.4% | 31.6µM*! | nt
Cc1cccc(CNS(=O)(=O)c2ccc(-c3coc(C)n3)cc2)c1 | 98.5* | i | 1.4% | i
O=c1cc[nH]c(=O)[nH]1 | 44.7 | nt | 1.2%[53.3 µM] | i
CN(C)CC1CCOC1(c1ccccc1)c1ccccc1 (configuration not stated) | nt | nt | 2.8%[20.6 µM] | nt
Cc1ccc(-n2ncc3c(Nc4cccc(C)c4)ncnc32)cc1 | ? | i | -18.3% | i
CCOC(=O)c1c(NC(=O)c2ccc(S(=O)(=O)N3CCC(C)CC3)cc2)sc2c1CCN(CC)C2 | -4.7 | ? | -15.6% | i
C=C1CC[C@H]2[C@@H](/C=C(\C)C(=O)[C@@]3(OC(C)=O)C[C@H](C)[C@H](OC(C)=O)[C@@H]3[C@H]1OC(C)=O)C2(C)C | nt | nt | -0.8%[53.3 µM] | nt
OCCN1CCN(CC/C=C2/c3ccccc3Sc3ccc(C(F)(F)F)cc32)CC1 | 61.7*! | nt | ? | i
CC(C)(C)C(=O)OCc1cc(=O)n2nc(C3CCCCC3)sc2n1 | 79.1* | 4.5% | 5.9% | i
Cc1ccc2c(c1)c(=O)c1ccccc1n2CCCC(=O)Nc1ccc(C)c(C)c1 | -1.7 | ? | -16.0% | 39.8µM*
Cc1nn(Cc2ccccc2)c(C)c1NC(=O)c1cc(C(C)C)on1 | 39.4 | 3.6% | -30.3% | i
COc1ccccc1N1CCN(CC(O)COc2ccc(Cl)c(C)c2)CC1 (configuration not stated) | 118.4* | i | -4.1% | i
Cc1cccc(OCC(=O)Nc2ccc3nc(Nc4cccc(C(F)(F)F)c4)cc(C)c3c2)c1 | 75.7* | -3.9% | -1.8% | i
C=C(C=O)[C@]1(O)C[C@@]2(C)C(=CC1=O)C=C[C@H](OC(=O)/C=C/C=C/[C@H](C)CC)[C@@H]2C | nt | nt | -1.2%[53.3 µM] | nt
Cc1cc(C)c(NC(=O)CSc2nc3ccccc3c3nc(CCn4cncc4C)nn23)c(C)c1 | 14.8 | i | -0.4% | i
CC1CCc2c(sc(NC(=O)C3c4ccccc4Oc4ccccc43)c2C#N)C1 (configuration not stated) | -6.5 | 0.6% | -15.8% | i
CCOC(=O)c1c(NC(=O)c2ccc(S(=O)(=O)N3CCC(C)CC3)cc2)sc2c1CCN(C(C)C)C2 | 78.0* | i | -10.2% | i
Cc1nc2cccnc2n1C1CCN(S(=O)(=O)c2ccc(Cl)cc2)CC1 | 48.7 | i | nt | nt
O=C(COc1ccc(F)cc1)NC1CC(=O)N(c2ccc3c(c2)OCCO3)C1 (configuration not stated) | 115.5* | 5.5% | -0.4% | i
CN1CCc2c(sc3c2C(=O)NC(c2ccc(OC(=O)c4ccc(C(C)(C)C)cc4)cc2)N3)C1 (configuration not stated) | 64.5* | -17.5% | ? | i
COc1cc(C2c3c(-c4cc(C)ccc4O)n[nH]c3C(=O)N2CCCO)ccc1OCCC(C)C (configuration not stated) | 102.0* | ? | -3.4% | i
NC(=NCCCCCCN=C(N)N=C(N)Nc1ccc(Cl)cc1)N=C(N)Nc1ccc(Cl)cc1 | nt | -9.4% | 13.5%[53.3 µM] | nt
CSc1ccc(-c2nc3cccc(C)n3c2Nc2ccc(Cl)cc2)cc1 | -2.3 | 4.1% | -27.8% | i
COc1ccc2nc3n[nH]c(C)c3c(NCCOCCO)c2c1 | nt | nt | -0.8% | nt
Cc1ccc(-c2nc(-c3cc4cccc(OCc5ccc(F)cc5)c4oc3=O)no2)cc1 | 15.2 | i | -0.4% | i
SMILES | DRV1 agonist | OvCa metastasis | FH mod | GALC G270D up
Cc1cc(Br)ccc1NC(=O)c1ccc(NS(=O)(=O)c2c(C)noc2C)cc1 | 63.8* | -0.3% | -7.4% | i
O=C1CCC(c2ccccc2)(C2CCN(Cc3ccc(I)cc3)CC2)C(=O)N1 (configuration not stated) | nt | nt | -13.0% | nt
CCC(=O)N1CCc2cc(S(=O)(=O)N(C)c3cccc(C)c3)ccc21 | 63.2* | -8.0% | -10.4% | i
Cc1ccc2c(c1)c(=O)c1ccccc1n2CCCC(=O)Nc1ccc(C)c(F)c1 | 8.3 | -15.6% | -30.5% | i
CN1C(=O)C(C)(C)c2cc(S(=O)(=O)N3CCCC3C(=O)Nc3ccc(F)cc3)ccc21 (configuration not stated) | -2.2 | 3.1% | 1.1% | i
Oc1c(Cl)cc(Cl)cc1Sc1cc(Cl)cc(Cl)c1O | 80.5* | nt | -23.8%[53.3 µM] | i
Oc1cccc(Nc2ncnc3sc4c(c23)CCCC4)c1 | 66.2* | 3.7% | 7.4% | i
CCCCN(CC)C(=O)c1cc2c(=O)n3cccc(C)c3nc2s1 | ? | -6.0% | ? | 25.1µM*
CCCC(NC(=O)/C(C#N)=C/c1cccc(Br)n1)c1ccccc1 (configuration not stated) | nt | nt | -10.0% | nt
COc1cc(C2Nc3ccccc3-c3nnc(SCc4ccc(Cl)cc4)nc3O2)ccc1OCC(=O)O (configuration not stated) | ? | 6.1% | -5.7% | i
CCc1ccc(NC(=O)CN2C(=O)c3cccc4cccc2c34)cc1 | 120.2* | 0.9% | nt | nt
Cc1ccc(C)c(Nc2cc(C(=O)NCCCN(C)C3CCCCC3)c3ccccc3n2)c1 | -8.5 | ? | 2.3% | i
Cc1ccccc1CSc1nc2c(sc3ccccc32)c(=O)n1CCCOC(C)C | 20.7 | 1.8% | -29.1% | i
Cc1nc(C)c(-c2ccc(C3CCC(CC(=O)O)CC3)cc2)nc1C(N)=O (configuration not stated) | nt | nt | -0.1% | nt
Cc1ccc(Cn2c(C)c(CNCC(C)c3ccccc3)c(C(=O)O)c2C)cc1 (configuration not stated) | 75.2* | 15.0% | 2.6% | i
C#C[C@]1(O)CC[C@H]2[C@@H]3[C@H](C)CC4=C(CCC(=O)C4)[C@H]3CC[C@@]21C | 98.6* | nt | -1.4%[53.3 µM] | i
CCN(CC)C(=O)Cn1c(=O)cc(C)c2c(C)nn(-c3cccc(Cl)c3C)c21 | 94.0* | -3.3% | -10.4% | i
CCc1cccc(C)c1NC(=O)CSc1nnc(N)s1 | 93.6* | 16.4% | 8.6% | i
COc1cc(O)c2c(c1)/C=C/C[C@H](O)[C@H](O)C(=O)/C=C\C[C@H](C)OC2=O | nt | nt | -5.7% | nt
CNC(=O)c1ccccc1Nc1nc(Nc2ccc3c(c2OC)CCCC(N2CCN(CCO)CC2)C3)ncc1Cl (configuration not stated) | nt | nt | 1.8% | nt
CC1CCN(C(=O)CSc2nnc(-c3ccccc3)o2)CC1 | -8.1 | -18.4% | -3.5% | i
Cc1noc(C)c1S(=O)(=O)Nc1ccc(C(=O)Nc2ccc(C(C)C)cc2)cc1 | 91.0* | i | -13.2% | i
COc1ccc(NC(=O)CN(C)S(=O)(=O)c2ccc3[nH]c4c(c3c2)CCCC4)cc1Cl | 90.6* | -14.3% | -27.8% | i
CCOc1ccccc1C(=O)Nc1cc2c(cc1N1CCCCC1)n(C)c(=O)n2C | 69.7* | i | nt | nt
Cc1nc(NC(=O)N2CCC[C@H]2C(N)=O)sc1-c1ccnc(C(C)(C)C(F)(F)F)c1 | nt | nt | 29.4% | nt

Screening data from PubChem BioAssay.
